Measurements from ChEMBL document CHEMBL5606460, “ASAP - DENV-2 NS2B-NS3 protease fluorescence single point” (2024).
In all, about 2,000 compounds went through this assay and about 110 (5.5%) showed an effect of 50% or more. Only a selection was taken, and strong results are over-represented in it overall.

Molecular target: Genome polyprotein (dengue virus type 2) (UniProt P29990)
[1] = Thailand/16681/1984, Concentration 25.0 uM, Number of replicates 1.0

Structure (SMILES): CNc1ccccc1C(=O)Nc1cccc2c(CO)cc(C)nc12
- inhibition (Thailand/16681/1984, Concentration 49.95 uM, Number of replicates 2.0, Standard deviation 1.7606224720878931 %): -0.213%
- inhibition (Thailand/16681/1984, Concentration 99.9 uM, Number of replicates 2.0, Standard deviation 1.1796035516056886 %): 2.15%

Structure (SMILES): Cc1cc(N)c2cccc(F)c2n1
- inhibition (Thailand/16681/1984, Concentration 49.95 uM, Number of replicates 2.0, Standard deviation 2.207074007413848 %): -9.77%
- inhibition (Thailand/16681/1984, Concentration 99.9 uM, Number of replicates 2.0, Standard deviation 2.035147234269057 %): -9.31%

Structure (SMILES): Cn1cc(NC(=O)c2ccccc2C(F)(F)F)c(-c2ccc(N)nc2)n1
- inhibition (Thailand/16681/1984, Concentration 49.5 uM, Number of replicates 2.0, Standard deviation 0.02318042950620363 %): -3.62%
- inhibition (Thailand/16681/1984, Concentration 99.01 uM, Number of replicates 2.0, Standard deviation 0.5795125921164253 %): -3.54%
- inhibition (Thailand/16681/1984, Concentration 198.0 uM, Number of replicates 2.0, Standard deviation 2.685074924440845 %): -2.16%

Structure (SMILES): O=C(c1ccc2c(c1)B(O)OC2)N1CCN[C@H](c2ccc(Cl)cc2)C1
- inhibition (Thailand/16681/1984, Concentration 49.5 uM, Number of replicates 2.0, Standard deviation 1.1051975895382533 %): -1.33%
- inhibition (Thailand/16681/1984, Concentration 99.01 uM, Number of replicates 2.0, Standard deviation 0.5109273627094355 %): -1.22%
- inhibition (Thailand/16681/1984, Concentration 198.0 uM, Number of replicates 2.0, Standard deviation 0.04393612974415127 %): -0.309%

Structure (SMILES): Cc1n[nH]cc1-c1ccccc1C(=O)Nc1cnn(C)c1
- inhibition (Thailand/16681/1984, Concentration 49.5 uM, Number of replicates 2.0, Standard deviation 1.4825862030761958 %): -4.22%
- inhibition (Thailand/16681/1984, Concentration 99.01 uM, Number of replicates 2.0, Standard deviation 3.6856999240165664 %): -5.61%
- inhibition (Thailand/16681/1984, Concentration 198.0 uM, Number of replicates 2.0, Standard deviation 2.662860479629087 %): -5.61%

Structure (SMILES): Cc1ccc(NC(=O)C2CCN(c3ccc(C=O)cc3)CC2)cc1Br
- inhibition [1]: 8.71%

Structure (SMILES): CC(C)Cn1cccc(C(=O)Nc2ccncc2C(F)(F)F)c1=O
- inhibition (Thailand/16681/1984, Concentration 49.5 uM, Number of replicates 2.0, Standard deviation 5.23322293563183 %): -3.89%
- inhibition (Thailand/16681/1984, Concentration 99.01 uM, Number of replicates 2.0, Standard deviation 0.16283923825626637 %): -4.73%
- inhibition (Thailand/16681/1984, Concentration 198.0 uM, Number of replicates 2.0, Standard deviation 1.971758036933884 %): -6.94%

Structure (SMILES): O=Cc1ccc(N2CCC(C(=O)N3CCN(C(=O)[C@H]4COc5ccccc5O4)CC3)CC2)cc1
- inhibition [1]: 13%

Structure (SMILES): NCc1cccc(NC(=O)[C@H]2CC(F)(F)CN2C(=O)OCc2ccccc2)c1
- inhibition (Thailand/16681/1984, Concentration 49.5 uM, Number of replicates 2.0, Standard deviation 3.8817212285914895 %): -3.13%
- inhibition (Thailand/16681/1984, Concentration 99.01 uM, Number of replicates 2.0, Standard deviation 4.048573795130085 %): -2.21%
- inhibition (Thailand/16681/1984, Concentration 198.0 uM, Number of replicates 2.0, Standard deviation 4.090127173867097 %): -1.49%

Structure (SMILES): O=Cc1ccc(N2CCC(C(=O)N(Cc3ccco3)Cc3cccs3)CC2)cc1
- inhibition [1]: 11%

Structure (SMILES): Cc1cc(CO)c2cccc(NC(=O)c3ccc(N)nn3)c2n1
- inhibition (Thailand/16681/1984, Concentration 49.95 uM, Number of replicates 2.0, Standard deviation 1.176901179972867 %): 11%
- inhibition (Thailand/16681/1984, Concentration 99.9 uM, Number of replicates 2.0, Standard deviation 1.886285239678155 %): 19.5%

Structure (SMILES): C[C@@H](Cc1ccc(C(F)(F)F)cc1)NC(=O)C1CCN(c2ccc(C=O)cc2)CC1
- inhibition [1]: 8.27%

Structure (SMILES): O=Cc1ccc(N2CCC(C(=O)NCC34CC5CC(CC(C5)C3)C4)CC2)cc1
- inhibition [1]: 11.8%

Structure (SMILES): c1ccc2[nH]c(CN3CC[C@H](c4c[nH]c5ccccc45)C3)cc2c1
- inhibition (Thailand/16681/1984, Concentration 49.5 uM, Number of replicates 2.0, Standard deviation 0.7608740215940771 %): 4.51%
- inhibition (Thailand/16681/1984, Concentration 99.01 uM, Number of replicates 2.0, Standard deviation 0.30587350380986955 %): 4.39%
- inhibition (Thailand/16681/1984, Concentration 198.0 uM, Number of replicates 2.0, Standard deviation 0.6449469231287406 %): 3.06%

Structure (SMILES): Cc1c(Br)cnc(NC(=O)C2CCN(c3ccc(C=O)cc3)CC2)c1[N+](=O)[O-]
- inhibition [1]: 13.3%

Structure (SMILES): Cc1nn(Cc2nnc(C(C)C)o2)cc1C1CCNCC1
- inhibition (Thailand/16681/1984, Concentration 49.5 uM, Number of replicates 2.0, Standard deviation 1.2271984598057826 %): -1.09%
- inhibition (Thailand/16681/1984, Concentration 99.01 uM, Number of replicates 2.0, Standard deviation 0.3137269789739955 %): -1.28%
- inhibition (Thailand/16681/1984, Concentration 198.0 uM, Number of replicates 2.0, Standard deviation 0.585185347191749 %): -1.14%

Structure (SMILES): O=Cc1ccc(N2CCC(C(=O)N3CCN(c4ncccn4)CC3)CC2)cc1
- inhibition [1]: 13.4%

Structure (SMILES): O=C(N[C@H]1CCOC1)c1cc(Cl)ccc1NS(=O)(=O)c1ccc(Oc2ccccc2Cl)cc1
- inhibition (Thailand/16681/1984, Concentration 49.5 uM, Number of replicates 2.0, Standard deviation 0.8156312071794307 %): 64.1%
- inhibition (Thailand/16681/1984, Concentration 99.01 uM, Number of replicates 2.0, Standard deviation 0.42939613872644544 %): 63.6%
- inhibition (Thailand/16681/1984, Concentration 198.0 uM, Number of replicates 2.0, Standard deviation 0.707503298737338 %): 53%

Structure (SMILES): O=S(=O)(NC1CCCCC1)c1ccc(Oc2ccccc2Cl)cc1
- inhibition (Thailand/16681/1984, Concentration 49.5 uM, Number of replicates 2.0, Standard deviation 1.7919780415060578 %): 0.164%
- inhibition (Thailand/16681/1984, Concentration 99.01 uM, Number of replicates 2.0, Standard deviation 2.26588512977007 %): 2.51%
- inhibition (Thailand/16681/1984, Concentration 198.0 uM, Number of replicates 2.0, Standard deviation 2.2194744531827233 %): 5.38%

Structure (SMILES): O=C(NC[C@H]1CCOC1)c1cc(Cl)ccc1NS(=O)(=O)c1ccc(Oc2ccccc2Cl)cc1
- inhibition (Thailand/16681/1984, Concentration 49.5 uM, Number of replicates 2.0, Standard deviation 2.9570930238802475 %): 78.1%
- inhibition (Thailand/16681/1984, Concentration 99.01 uM, Number of replicates 2.0, Standard deviation 0.09728436725720986 %): 83.4%
- inhibition (Thailand/16681/1984, Concentration 198.0 uM, Number of replicates 2.0, Standard deviation 0.16101849440059574 %): 79%

Structure (SMILES): Cc1cc(CN)c2cccc(Cl)c2n1
- inhibition (Thailand/16681/1984, Concentration 49.95 uM, Number of replicates 2.0, Standard deviation 5.413623438036859 %): -7.74%
- inhibition (Thailand/16681/1984, Concentration 99.9 uM, Number of replicates 2.0, Standard deviation 5.696602605148216 %): -7.99%

Structure (SMILES): CN(CCO[Si](C)(C)C(C)(C)C)C(=O)C1CCN(c2ccc(C=O)cc2)CC1
- inhibition [1]: 11.8%

Structure (SMILES): Cc1cc(CO)c2cccc(Cc3cccc(NC(=O)C(=O)c4ccco4)c3)c2n1
- inhibition (Thailand/16681/1984, Concentration 49.95 uM, Number of replicates 2.0, Standard deviation 2.5499602835301056 %): -0.234%
- inhibition (Thailand/16681/1984, Concentration 99.9 uM, Number of replicates 2.0, Standard deviation 0.7837509937910023 %): -0.946%
